Measurements taken from the supplement of paper PMC12350171.
Where a name gives a salt, the structure may show the parent alone. A number with no mark means an inactive call.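 How the source made its calls: active = AUC significantly below DMSO controls by Student t-fit with adjusted P under 0.01; inactive = not significantly reduced.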

tested on: Shigella flexneri; assay: growth AUC normalised to DMSO control (fraction of control); higher = less growth inhibition, active = hit call of the paper; settings: 20 µM
Outline: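 Three biological replicates were carried out, with OD578 read hourly for 24 h. Before inoculation at a starting OD578 of 0.01, pathogens were passaged anaerobically twice; plates were pre-reduced mGAM containing 20 μM compound and 1% DMSO, sealed with breathable membranes, and the Haemophilus parainfluenzae medium carried added hemin and NAD. Area under each growth curve was calculated by the trapezoidal rule up to the exponential-to-stationary transition and normalised to DMSO controls on the same plate.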

Row | Compound | growth AUC normalised to DMSO control
1 | CC(=O)Oc1ccc(C(c2ccc(OC(C)=O)cc2)c2ccccn2)cc1 [Bisacodyl] | 1.01
2 | O=C(O)c1cc(/N=N/c2ccc(S(=O)(=O)Nc3ccccn3)cc2)ccc1O [Sulfasalazine] | 1.01
3 | COc1ccc2c(c1)c(CC(=O)O)c(C)n2C(=O)c1ccc(Cl)cc1 [Indomethacin] | 0.966
4 | CC(=O)[C@H]1CC[C@H]2[C@@H]3CCC4=CC(=O)CC[C@]4(C)[C@H]3CC[C@]12C [Progesterone] | 1.01
5 | O=C(O)c1cccnc1 [Niacin] | 1.02
6 | Cc1cn([C@H]2C[C@H](N=[N+]=[N-])[C@@H](CO)O2)c(=O)[nH]c1=O [Zidovudine] | 0.155 (active)
7 | C=C(CC)C(=O)c1ccc(OCC(=O)O)c(Cl)c1Cl [Ethacrynic acid] | 0.998
8 | Cn1c(=O)c2nc[nH]c2n(C)c1=O [Theophylline monohydrate] | 1.05
9 | COC1=CC(=O)C[C@@H](C)[C@]12Oc1c(Cl)c(OC)cc(OC)c1C2=O [Griseofulvin] | 0.998
10 | C[C@H]1[C@H](NC(=O)/C(=N\OC(C)(C)C(=O)O)c2csc(N)n2)C(=O)N1S(=O)(=O)O [Aztreonam] | 0.0599 (active)
11 | CC(C)NC[C@H](O)COc1cccc2ccccc12 [(S)-(-)-Propranolol hydrochloride] | 0.997
12 | CN/C(=N\CCSCc1nc[nH]c1C)NC#N [Cimetidine] | 0.992
